Screening results (PubChem BioAssay)
The full list was thinned out, with hits kept by preference.
DUX4 inh: DUX4-mediated transcription inhibition. activity change, negative = inhibition, % (no concentration beside the values). 37,000 compounds, 0.8% hits. 293T-iDUX4 ZSCAN4-Gaussia luciferase reporter, 24 h; active compounds read low. AID 1224904;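 active means mean inhibition of at least 10% in the main channel, exceeding the control channel by a set limit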;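 further: 0% = median of neutral control wells and -100% = median of positive control wells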
The depositor's hits bear a star; ! = a repeat was not active.

SMILES	DUX4 inh
C[C@@H]1CN([C@H](C)CO)C(=O)c2c(c3ccccc3n2C)-c2ccccc2CO[C@H]1CN(C)C(=O)Nc1ccccc1C(F)(F)F	-4.3
C[C@@H]1CN([C@@H](C)CO)C(=O)c2c(c3ccccc3n2C)-c2ccccc2CO[C@@H]1CN(C)S(=O)(=O)c1ccc(C#N)cc1	3.2
O=C(C[C@@H]1C[C@H]2c3cc(NC(=O)Cc4ccncc4)ccc3O[C@H]2[C@H](CO)O1)NCc1cc(F)ccc1F	-3.7
O=C(NC1CCCC1)N1CC2(C1)[C@@H](c1ccccc1)[C@@H](CO)N2CC1CC1	12.6
C[C@H]1CN([C@@H](C)CO)C(=O)c2cc(C3=CCCCC3)cnc2O[C@@H]1CN(C)C(=O)Cc1ccncc1	2.7
CN(C)C(=O)c1ccc(-c2ccc(C3[C@@H]4CN(C(=O)Cc5ccncc5)C[C@H]3N4)cc2)cc1 (stereo partly specified)	16.3
CCC(=O)N1CC[C@@H]2[C@H](CO)Nc3ccc(C#Cc4ccc(OC)cc4)cc3[C@@H]21	3.3
COCC(=O)N1CC[C@@H]2[C@H](CO)Nc3ccc(-c4ccc(C(=O)N(C)C)cc4)cc3[C@@H]21	-1.0
COc1ccccc1NC(=O)N(C)C[C@@H]1OCc2ccccc2-c2c(n(C)c3ccccc23)C(=O)N([C@H](C)CO)C[C@H]1C	2.5
Cc1ccccc1-c1ccc(C2[C@H]3CNC[C@@H]2N3S(=O)(=O)c2ccc(F)cc2)cc1 (stereo partly specified)	1.5
C[C@@H]1CN([C@H](C)CO)C(=O)c2c(c3ccccc3n2C)-c2ccccc2CO[C@H]1CN(C)S(=O)(=O)c1cccc(C#N)c1	12.8
COc1ccccc1CN1CC2(C1)[C@@H](c1ccccc1)[C@@H](CO)N2Cc1ccccc1	-54.8*
Cc1ccccc1-c1ccc(C2[C@H]3CNC[C@@H]2N3S(=O)(=O)c2cccc(F)c2)cc1 (stereo partly specified)	2.2
Cc1ccccc1-c1ccc(C2[C@@H]3CN(Cc4ccc5c(c4)OCO5)C[C@H]2N3)cc1 (stereo partly specified)	-36.8*!
COc1ccc2c3c([nH]c2c1)[C@H](CO)NCC31CCN(C(=O)Cc2ccncc2)CC1	0.8
CCC(=O)Nc1ccc2c(c1)OC[C@H](C)N(CC1CC1)C[C@H](C)[C@@H](OC)CN(C)C2=O	-1.5
C[C@H](CO)N1C[C@H](C)[C@H](CN(C)Cc2ccc(C(=O)Nc3ccccc3N)cc2)OCc2cnnn2CCCC1=O	-16.0*
C[C@H]1CN([C@@H](C)CO)C(=O)c2c(c3ccccc3n2C)-c2ccccc2CO[C@@H]1CN(C)S(=O)(=O)c1ccc([N+](=O)[O-])cc1	-4.9
C[C@@H]1CCCCO[C@@H](CN(C)Cc2ccc(C(=O)Nc3ccccc3N)cc2)[C@@H](C)CN([C@@H](C)CO)C(=O)c2cc(N(C)C)ccc2O1	0.5
C[C@@H]1CN([C@H](C)CO)C(=O)c2c(c3ccccc3n2C)-c2ccccc2CO[C@H]1CN(C)S(=O)(=O)c1ccc(F)cc1	-29.1*
O=C(c1ccncc1)N1CC2(C1)[C@@H](c1ccccc1)[C@@H](CO)N2CC1CCCC1	-28.1*
COc1ccc2c3c([nH]c2c1)[C@H](CO)N(C(=O)Nc1ccc(F)cc1)CC31CCN(Cc2nccs2)CC1	-9.2
CC(=O)N(C)C[C@@H]1OCc2ccccc2-c2c(n(C)c3ccccc23)C(=O)N([C@H](C)CO)C[C@@H]1C	18.6
C[C@H](CO)N1C[C@H](C)[C@@H](CN(C)C(=O)Nc2ccccc2C(F)(F)F)OCc2ccccc2-c2ccccc2C1=O	16.9
COCC(=O)N1CC2(CCN(Cc3cncnc3)CC2)c2c(n(C)c3cc(OC)ccc23)[C@@H]1CO	13.2
SMILES	DUX4 inh
C(=C\c1ccc(C2[C@@H]3CN(Cc4cccnc4)C[C@H]2N3)cc1)/c1ccccc1 (stereo partly specified)	-45.4*!
OC[C@@H]1[C@@H](c2ccc(/C=C/c3ccccc3)cc2)[C@@H]2CN(Cc3cncnc3)CCCCN12	0.3
COCC(=O)N1CC[C@@H]2[C@H]1c1cc(-c3ccc(C#N)cc3)ccc1N[C@@H]2CO	-33.7*
C[C@@H]1CN([C@@H](C)CO)C(=O)CCCn2nncc2CO[C@@H]1CN(C)Cc1ccc(C(=O)O)cc1	2.7
C[C@H]1CN([C@@H](C)CO)C(=O)CCCn2nncc2CO[C@H]1CN(C)Cc1ccc(C(=O)O)cc1	0.7
C[C@@H]1CN([C@H](C)CO)C(=O)c2c(c3ccccc3n2C)-c2ccccc2CO[C@H]1CN(C)S(C)(=O)=O	7.6
N#Cc1ccc(-c2ccc3c(c2)[C@@H]2[C@@H](CCN2C(=O)Cc2ccccc2)[C@H](CO)N3)cc1	-5.4
CC(C)[C@@H]1C(=O)N[C@H](c2ccccc2)CC=CC[C@@H](C)Oc2ccccc2C(=O)N1C (mixture of isomers)	0.1
O=C(Cc1ccccc1)N1CC[C@@H]2[C@H]1c1cc(-c3ccc(F)cc3)ccc1N[C@@H]2CO	-23.5*
O=C(NC1CCCCC1)N1CC2(C1)[C@H](c1ccccc1)[C@H](CO)N2CC1CCCC1	-26.1*
N#C[C@@H]1[C@@H](c2ccccc2-c2cccc(F)c2)[C@@H](CO)N1C(=O)NC1CCCCC1	-29.2*
O=C(C1CCOCC1)N1CC(=O)N2[C@@H](CO)[C@H](c3ccc(/C=C/c4ccccc4)cc3)[C@@H]2C1	7.0
CS(=O)(=O)Nc1ccc2c(c1)[C@H]1C[C@@H](CC(=O)NCC(F)(F)F)O[C@@H](CO)[C@H]1O2	10.8
C[C@@H]1CN([C@H](C)CO)C(=O)c2c(c3ccccc3n2C)-c2ccccc2CO[C@@H]1CN(C)S(C)(=O)=O	17.3
COc1ccccc1C#Cc1ccc2c(c1)[C@H]1[C@H](CCN1C(=O)CN1CCOCC1)[C@H](CO)N2	-20.6*
C[C@@H]1CN([C@H](C)CO)C(=O)c2c(c3ccccc3n2C)-c2ccccc2CO[C@@H]1CN(C)S(=O)(=O)c1ccc(C(F)(F)F)cc1	-0.5
CC(C)C[C@H]1COCc2cn(nn2)CC[C@@H](Cc2cccc(Cl)c2)C(=O)N1	3.0
O=C(Cc1ccccc1)N1CC[C@@H]2[C@@H](CO)Nc3ccc(-c4cccc(F)c4)cc3[C@@H]21	6.6
O=C(C[C@@H]1C[C@@H]2c3cc(NC(=O)Cc4ccncc4)ccc3O[C@@H]2[C@@H](CO)O1)NCCc1ccccc1	2.9
O=C(NC1CCCC1)N1CC2(C1)[C@H](c1ccccc1)[C@H](CO)N2CC1CC1	-3.3
COCC(=O)N1CC2(C1)[C@H](c1ccccc1)[C@@H](CO)N2Cc1ccccc1OC	-7.9
N#C[C@@H]1[C@@H](c2ccc(-c3cccc(F)c3)cc2)[C@@H](CO)N1C(=O)NC1CCCC1	1.9
COc1ccc(NC(=O)N2CC3(C2)CN(C(=O)C2CCC2)[C@H](CO)c2c3c3ccc(OC)cc3n2C)cc1	9.8
CCC(=O)N1[C@H](CO)[C@@H](c2ccccc2)C12CN(C(=O)c1cnccn1)C2	10.3
COc1ccc(S(=O)(=O)N2[C@@H]3CNC[C@H]2C3c2ccc(-c3ccccc3F)cc2)cc1 (stereo partly specified)	4.0
C[C@@H]1CN([C@@H](C)CO)C(=O)c2c(c3ccccc3n2C)-c2ccccc2CO[C@@H]1CN(C)C(=O)Nc1cccc(Cl)c1Cl	-34.5*
